Consider 15 compounds from PubChem BioAssay (NCATS).

The source made the active and inactive calls. The call rests on the fitted dose curve.

For this test the following is noted: Ebola virus entry cell assay, ratio channel.
As to `O=P(O)(O)C(Sc1ccc(Cl)cc1)P(=O)(O)O`, the result was inactive.

On to `N#Cc1ccc(C(c2ccc(C#N)cc2)n2cncn2)cc1`, for which the outcome was inactive.

Regarding `CO/N=C(\C(=O)N[C@@H]1C(=O)N2C(C(=O)O)=C(COC(C)=O)CS[C@H]12)c1csc(N)n1` (stereo in doubt), the outcome was inactive.

For the compound `COc1cc(C)c(/C=C/C(C)=C/C=C/C(C)=C/C(=O)O)c(C)c1C`, the outcome was inactive.

With `CCCCCCCCCCCCCCCC(=O)OCCC1CCN(CCCN2c3ccccc3Sc3ccc(S(=O)(=O)N(C)C)cc32)CC1`, the outcome was inactive.

As to `CC=CC1=C(C(=O)O)N2C(=O)[C@H](NC(=O)[C@H](N)c3ccc(O)cc3)[C@@H]2SC1`, the result was inactive.

As for `C=CC1=C(C(=O)O)N2C(=O)[C@@H](NC(=O)/C(=N\O)c3csc(N)n3)[C@H]2SC1` (stereo in doubt), the result was inactive.

With `C=C1C(=C/C=C2\CCC[C@]3(C)[C@@H]([C@H](C)CCCC(C)(C)O)CC[C@@H]23)C[C@@H](O)C[C@@H]1O`, the result was inactive.

On to `CCN1C(=O)NC(c2ccccc2)C1=O` (stereo not given), for which the result was inactive.

As to `CO/N=C(/C(=O)N[C@@H]1C(=O)N2C(C(=O)O)=C(COC(N)=O)CS[C@H]12)c1ccco1`, the outcome was inactive.

On to `CN[C@@H](C)Cc1ccccc1`, for which the result was inactive.

Turning to `C[C@]12CC[C@@H]3c4ccc(OC(=O)N(CCCl)CCCl)cc4CC[C@H]3[C@@H]1CC[C@@H]2OP(=O)(O)O`, the result was inactive.

As to `Cc1onc(-c2ccccc2)c1C(=O)N[C@@H]1C(=O)N2[C@@H](C(=O)O)C(C)(C)S[C@@H]12`, the outcome was inactive.

Take `CC(C)CN(C[C@@H](O)[C@H](Cc1ccccc1)NC(=O)O[C@H]1CO[C@H]2OCC[C@H]21)S(=O)(=O)c1ccc(N)cc1`: the outcome was inactive.

In the case of `COc1ccnc(CS(=O)c2nc3cc(OC(F)F)ccc3[nH]2)c1OC` (stereo not given), the outcome was inactive.
